Assay results reported in PubChem BioAssay (EPA / NIEHS).
Active and inactive are the calls of the source. The calls were made as follows: active = hit-call score of the fitted dose curve at least 0.9, where 1 is the maximum; inactive = score below 0.9.

assay: ATG_Ets_CIS: Attagene CIS-FACTORIAL HepG2 Assay for human Erythroblast Transformation Specific (ETS) (AID 2282941); conditions: HepG2 ETS cis-reporter transcription, actives raise or lower the signal
Description: ATG_CIS is a cell-based, multiplexed-readout assay that uses HepG2, a human liver cell line, with measurements taken at 24 hours after chemical dosing in a 24-well plate.ATG_Ets_CIS is one of 52 assay component(s) measured or calculated from the ATG_CIS assay. It is designed to make measurements of mRNA induction, a form of inducible reporter, as detected with fluorescence intensity signals by Reverse transcription polymerase chain reaction (RT-PCR) and Capillary electrophoresis technology.Data from the assay component ATG_Ets_CIS was analyzed into 1 assay endpoint. This assay endpoint, ATG_Ets_CIS, was analyzed with bidirectional fitting relative to DMSO as the negative control and baseline of activity. Using a type of inducible reporter, measures of mRNA for gain or loss-of-signal activity can be used to understand the reporter gene at the transcription factor-level as they relate to the gene ETS1. Furthermore, this assay endpoint can be referred to as a primary readout, because this assay has produced multiple assay endpoints where this one serves a reporter gene function. To generalize the intended target to other relatable targets, this assay endpoint is annotated to the dna binding intended target family, where the subfamily is winged helix-turn-helix.
Human liver HepG2 cells are transiently transfected with multiple reporter transcription units (MRTUs) in 6-well plates using FuGene 6 reagent (Roche; 3 ml FuGene/1 mg DNA). The MRTU constructs are regulated by a cis-regulating element (promoter). […] A major difference between the CIS and TRANS system is that in CIS activities of endogenous TFs are measured, whereas the TRANS assay evaluates changes in activities of exogenous, chimeric NR-Gal4 proteins. […] At the end of 24 hour incubation, total RNA was isolated using TriZol reagent (Invitrogen). The isolated RNA is then reverse-transcribed using oligo(dT) primer and Mo-MLV reverse transcriptase (Invitrogen) with DNAse I (Ambion) treatment for 30 min. The one-tenth of the produced cDNA was amplified by PCR using Taq DNA polymerase (Invitrogen) and two reporter sequence-specific primers. The PCR products were fluorescently labeled by primer extension with 6-arboxyfluorescein (6-FAM) 5'-labeled reporter sequence-specific primer (2 min at 95 C, 20 s at 68 C and 10 min at 72 C) and these products were digested with 5U of HpaI (New England Biolabs) for 2h at 37 C. The fragments were purified using Qiaquick PCR columns (Qiagen), analyzed on an ABI 3130xL genetic analyzer (Applied Biosystems) with peak positions identified by using a set of X-rhodamine (ROX)-labeled MapMarker1000 molecular weight standards (BioVentures). The raw capillary electrophoresis data was processed using Attagraph software (Attagene).

Compound | outcome | AC50
ClC1=C(Cl)[C@]2(Cl)[C@@H]3[C@@H](Cl)[C@@H](Cl)C[C@@H]3[C@@]1(Cl)C2(Cl)Cl | inactive | 
C[C@H]1CCCC(=O)CCC/C=C/c2cc(O)cc(O)c2C(=O)O1 |  | 7.35 µM (active)
NC(=O)O | inactive | 
CCOP(=O)(CN(CCO)CCO)OCC | inactive | 
CCc1ccccc1N | inactive | 
Cc1cc(Cl)ccc1O[C@H](C)C(=O)O | inactive | 
COc1ccc(OC)c(C=O)c1 | inactive | 
OCc1ccco1 | inactive | 
CCCCP(CCCC)CCCC | inactive | 
CCCCC(CC)CO[N+](=O)[O-] (stereo not given) | inactive | 
O=C(OC1CCCCC1)c1ccccc1C(=O)OC1CCCCC1 | inactive | 
CC(C)(c1ccccc1)c1ccc(O)c(C(C)(C)c2ccccc2)c1 | inactive | 
O=C(Nc1ccc2[nH]ccc2c1)c1cc2cc(F)ccc2n1Cc1cccc(F)c1 | inactive | 
COP(=O)(OC)OC | inactive | 
Fc1ccc(C2(Cn3cncn3)OC2c2ccccc2Cl)cc1 (stereo not given) | inactive | 
CC(C)CCCCCCOC(=O)c1ccccc1C(=O)OCCCCCCC(C)C | inactive | 
CCC(=O)C(CC(C)N(C)C)(c1ccccc1)c1ccccc1 (stereo not given) | inactive | 
OCC(O)CCl (stereo not given) | inactive | 
CCCCCCCCc1ccc(O)cc1 | inactive | 
O=C/C=C/c1ccccc1 | inactive | 

Compound | outcome | AC50
O=[N+]([O-])c1ccc(O)c([N+](=O)[O-])c1 | inactive | 
COC(=O)c1sccc1S(=O)(=O)NC(=O)Nc1nc(C)nc(OC)n1 | inactive | 
Clc1ccc(C2(Cn3cncn3)CC(Br)CO2)c(Cl)c1 (stereo not given) | inactive | 
COP(=S)(OC)Oc1ccc(S(=O)(=O)N(C)C)cc1 | inactive | 
CCN(CC)C(=O)Cl | inactive | 
CC(C)(OO)c1ccccc1 | inactive | 
CC(=[OH+])/C=C(/C)[O-].CC(=[OH+])/C=C(/C)[O-].CC(=[OH+])/C=C(/C)[O-].[Al] | inactive | 
C=CCc1ccc(OC)cc1 | inactive | 
Cl/C=C\C[N+]12CN3CN(CN(C3)C1)C2 | inactive | 
Cc1cc(=O)[nH]o1 | inactive | 
ClCCBr | inactive | 
CCCCOCCOC(C)=O | inactive | 
ClC1=C(Cl)[C@]2(Cl)[C@H]3[C@H]([C@H]4C=C[C@H]3C4)[C@@]1(Cl)C2(Cl)Cl | inactive | 
C[C@]12CC[C@H](O)CC1=CC[C@@H]1[C@@H]2CC[C@]2(C)C(=O)CC[C@@H]12 | inactive | 
CCCCCCCCSC(=O)Oc1cc(Cl)nnc1-c1ccccc1 |  | 162 µM (active)
CC(C)(c1ccc(OCC2CO2)cc1)c1ccc(OCC2CO2)cc1 (stereo not given) | inactive | 
CC1(C)CCC(Cc2ccc(Cl)cc2)C1(O)Cn1cncn1 (stereo not given) | inactive | 
Nc1ccc(-c2ccc(N)c(Cl)c2)cc1Cl | inactive | 
CC12CC1(C)C(=O)N(c1cc(Cl)cc(Cl)c1)C2=O (stereo not given) | inactive | 
CCOP(OCC)OCC | inactive | 
